In PubChem BioAssay (NCI) one finds growth inhibition data, which are given here for 21 molecules.

The panel holds about 79,000 compounds, 15% with a hit somewhere; the sample as a whole holds those more often. Unmarked numbers belong to inactive results. The source made the active and inactive calls. Cut-off read from the data, not from the text of the source: active = growth inhibition above about 70%; inactive = the rest.

Assay [1] is described as follows: NCI Yeast Anticancer Drug Screen. Data for the rad50 strain (AID 155).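 Note: 0% = growth of vehicle-only cultures of the same strain.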 The conditions noted are these: S. cerevisiae rad50 strain growth inhibition; at 50.0 µM; active compounds read high. In a few lines: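 Cells are treated with compound, grown, and their growth is then scored against vehicle-only cultures of the same repair-deficient yeast strain.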
A short description of assay [2]: NCI Yeast Anticancer Drug Screen. Data for the mec2-1 strain (AID 157). The conditions noted are these: S. cerevisiae mec2-1 strain, at 50.0 µM, active compounds read high. In a few lines:
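Vehicle-treated cultures served as reference for growth inhibition of compound-exposed mec2-1 yeast.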

Assay [3] is described as follows: NCI Yeast Anticancer Drug Screen. Data for the sgs1 mgt1 strain (AID 161).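 Note: 0% = growth of cultures given vehicle only.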 The conditions noted are these: S. cerevisiae sgs1 mgt1 strain, at 50.0 µM, active compounds read high. Summed up:
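Test agents were incubated with a DNA-repair-mutant yeast strain. Growth was then read and compared against vehicle-treated controls.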

Assay [4] in a line: NCI Yeast Anticancer Drug Screen. Data for the cln2 rad14 strain (AID 165).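 Note: 0% = growth equal to vehicle treated cultures.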 The conditions noted are these: S. cerevisiae cln2 rad14 strain, at 50.0 µM, active compounds read high. Summed up:
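Each compound was tested on cln2 rad14 yeast. Inhibition of growth was calculated against vehicle-exposed controls.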

The nature of assay [5]: NCI Yeast Anticancer Drug Screen. Data for the bub3 strain (AID 167). The conditions noted are these: S. cerevisiae bub3 mutant strain, at 50.0 µM, active compounds read high. In a few lines:
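Part of a panel of yeast mutants defective in DNA damage repair or cell cycle regulation. Each strain is grown with compound, and inhibition is calculated relative to solvent-treated cultures.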

Assay [6] is described as follows: NCI Yeast Anticancer Drug Screen. Data for the mlh1 rad18 strain (AID 175). The conditions noted are these: S. cerevisiae mlh1 rad18 strain growth inhibition; at 50.0 µM; active compounds read high. Summed up: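 Vehicle-treated cultures served as the reference for growth inhibition in a yeast strain carrying DNA damage repair alterations exposed to each compound.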

In the case of `CC(=O)O[C@]12CCCCC1C1(O)C(O)CCCC[C@H]12` (stereo partly specified), the growth inhibition in assay [1] is -41.8%; in assay [2], -62.2%; in assay [3], -65.5%; in assay [4], -4.95%; in assay [5] it was -20.6%; in assay [6] it was -31.8%.

As for `O=C1c2ccc(O)cc2OC(c2ccc(O)c(O)c2)C1O` (stereo unspecified), the growth inhibition in assay [1] is 7.6%; in assay [2] it was -7.25%; in assay [3], 17.8%; in assay [4], 1.85%; in assay [5], 6%; in assay [6], 6.4%.

With `NC(=O)N/N=C/C(Cc1ccccc1)=N/OCc1ccccc1`, the growth inhibition in assay [1] was -6.9%; in assay [2], -1.8%; in assay [3] it was -0.45%; in assay [4], -17.6%; in assay [5] it was 16.4%; in assay [6], -1.75%.

`CN(C)c1ccc(C=C2/C(=N\O)c3ccccc3/C2=N/O)cc1`: the growth inhibition in assay [1] is -1.5%; in assay [2], 38.1%; in assay [3], 39%; in assay [4], -8.2%; in assay [5] it was 34.2%; in assay [6], 48.1%.

As for `CCC(=O)Nc1cc(Cl)c(Cl)cc1C`, the growth inhibition in assay [1] is -8.7%; in assay [2], -12.4%; in assay [3], -13.5%; in assay [4] it was -85.8%; in assay [5], -27.2%; in assay [6] it was -12%.

Turning to `Cc1ccc(NC(=O)OCCOc2c(C(C)C)cccc2C(C)C)c([N+](=O)[O-])c1`, the growth inhibition was -0.8% in assay [1]; -3.3% in assay [2]; 8.55% in assay [3]; -41.9% in assay [4]; -7.7% in assay [5]; 18.4% in assay [6].

Turning to `Cc1n(C)c(C(O)c2ccccc2)c(Br)[n+]1C` (stereo unspecified), the growth inhibition in assay [1] was 9.3%; in assay [2], 1.4%; in assay [3], 8.25%; in assay [4], -12.1%; in assay [5], 77.7% (active); in assay [6], 12.6%.

In the case of `Cc1ccccc1N=Nc1c(-c2ccccc2)nn(C(N)=S)c1-c1ccccc1`, the growth inhibition in assay [1] is 36.2%; in assay [2] it was 7.2%; in assay [3], 24.1%; in assay [4] it was 4.05%; in assay [5] it was 0.95%; in assay [6], 19%.

Consider `Cn1c(=O)c2c(ncn2C2C(=O)NNC2=O)n(C)c1=O`, for which the growth inhibition in assay [1] is -7.15%; in assay [2], -8.45%; in assay [3] it was -17.2%; in assay [4], 2.35%; in assay [5] it was 7.55%; in assay [6], 0.9%.

For the molecule `S=c1nc[nH]c2c1ncn2Cc1ccccc1`, the growth inhibition in assay [1] is 5.55%; in assay [2] it was 4.25%; in assay [3], -14.3%; in assay [4], 1.3%; in assay [5], 4.9%; in assay [6], 2.35%.

Turning to `CC(C)c1cccc2ccccc12`, the growth inhibition in assay [1] was 2.85%; in assay [2], 0.2%; in assay [3], -2.9%; in assay [4] it was -13.8%; in assay [5], -4.7%; in assay [6], 13.4%.

Consider `O=c1nc(/C=C/c2ccccc2Cl)cc2n1CCN2CCO`, for which the growth inhibition was -17.4% in assay [1]; -10.7% in assay [2]; -4.2% in assay [3]; 4.1% in assay [4]; -3.1% in assay [5]; -10.2% in assay [6].

Turning to `CN(C)c1ccc(/C(=N\O)C(=O)O)cc1`, the growth inhibition was -15.2% in assay [1]; -13.3% in assay [2]; -2.2% in assay [3]; -9.1% in assay [4]; 0.1% in assay [5]; 1.55% in assay [6].

Consider `CCCCSCCC(=O)O`, for which the growth inhibition is 18.4% in assay [1]; -3.05% in assay [2]; -22.2% in assay [3]; 3.95% in assay [4]; 5.95% in assay [5]; 5.85% in assay [6].

As for `CCc1nnc2sc3c(Cl)c4nn5c(CC)nnc5sc4c(Cl)c3nn12`, the growth inhibition was 37.2% in assay [1]; -6.2% in assay [2]; 16.8% in assay [3]; 24.2% in assay [4]; -0.3% in assay [5]; 12.5% in assay [6].

Take `O=C1CNC(=O)N1c1ccccc1`: the growth inhibition is 7.35% in assay [1]; 5.75% in assay [2]; 4.4% in assay [3]; -9.2% in assay [4]; 5.65% in assay [5]; 3.8% in assay [6].

Regarding `NCC1OCOC2C(C(=O)O)OCOC12` (stereo unspecified), the growth inhibition is 10.6% in assay [1]; 2.6% in assay [2]; 14.3% in assay [3]; -16% in assay [4]; 3.8% in assay [5]; -3.7% in assay [6].

Take `O=S(=O)(c1ccccc1)c1ccc(CBr)cc1`: the growth inhibition is 16.1% in assay [1]; 1.85% in assay [2]; -10.4% in assay [3]; 17.5% in assay [4]; -2.55% in assay [5]; -8.9% in assay [6].

Consider `O=Cc1ccccc1CCn1c(=O)c2cc3c(=O)n(CCc4ccccc4C=O)c(=O)c3cc2c1=O`, for which the growth inhibition in assay [1] is 33.7%; in assay [2] it was 18.9%; in assay [3], 11.8%; in assay [4], -11.8%; in assay [5], -4.35%; in assay [6] it was 18.8%.

As for `COC(=O)Cc1cccc2c(=O)c(S(=O)(=O)NC(=O)Nc3ccc(Cl)cc3)c(-c3ccccc3)oc12`, the growth inhibition in assay [1] was 20.9%; in assay [2], 23.1%; in assay [3], 31.6%; in assay [4], 50.4%; in assay [5], 35.4%; in assay [6], 17.8%.

As to `CC(C)(C)OC(=O)N/N=C(/N)Cc1ccc(Cl)cc1`, the growth inhibition was -4.05% in assay [1]; 19.4% in assay [2]; -6.2% in assay [3]; -13.9% in assay [4]; -14.2% in assay [5]; 6.4% in assay [6].
